Assay outcomes deposited in PubChem by National Center for Advancing Translational Sciences (NCATS).
ELG1 DNA repair: inhibitors of ELG1-dependent DNA repair in HEK293T cells | Potency, µM (titrated, usually from 46.1 µM), for the others: top-dose activity change, negative = inhibition, usual class: inhibitors | HEK293T ELG1-luciferase reporter, luminescence, 16 h; DNA damage induced by 5-fluorouridine | 330,000 tested, 2.3% active; also: % is scaled to controls: 0 for no effect and ±100 for the full control effect; nearly all actives have a fitted effect of over 55% in size
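Overnight (16 hr) co-exposure of 2,000 cells/well to 5-fluorouridine and compound at 37 °C preceded detection. Luciferase was quantified via ONE-Glo luminescence; loss of signal denotes inhibition.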
SW480 rereplic: DNA re-replication induction in SW480 cells | Potency, µM (top dose mostly 46.1 µM), without a hit: top-dose re-replication activation, usual class: activators | SW480 DNA re-replication, Hoechst DNA content imaging, 48 h | 340,000 tested, 1.8% active; also: % of control where 0% means no effect; nearly all actives have a fitted effect of over 55% in size
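Readout is total intensity of Hoechst-stained nuclei, excited at 405 nm and collected at 500-530 nm. Compound treatment lasted 48 hr at 37 C in 5% CO2 before staining.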
Gal4-VP16 FLuc: Gal4-VP16 reporter inhibition counter-screen; Drosophila S2 Gal4-VP16 UAS-luciferase, luminescence, 20 h; Potency, µM (doses to about 53.6 µM), without a hit: at the top dose activity, negative = inhibition, most hits filed as inhibitors; 310,000 tested, 3.5% active;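 also: Gal4-VP16 expression switched on by copper sulfate through the metallothionein promoter; % is scaled to controls: 0 for no effect and ±100 for the full control effect; nearly all actives have a fitted effect of over 50% in size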
RORg inh: ROR gamma (mouse) transcription inhibition. Drosophila S2 Gal4-RORgamma UAS-luciferase reporter, 20 h. Potency, µM (top dose mostly 53.6 µM), inactives show top-dose activity change, negative = inhibition, hits mostly inhibitors. 310,000 tested, 5.4% active; also: % is scaled to controls: 0 for no effect and ±100 for the full control effect; nearly all actives have a fitted effect of over 60% in size
Target sequence (P51450 whole entry, looked up, the tested form may be a part): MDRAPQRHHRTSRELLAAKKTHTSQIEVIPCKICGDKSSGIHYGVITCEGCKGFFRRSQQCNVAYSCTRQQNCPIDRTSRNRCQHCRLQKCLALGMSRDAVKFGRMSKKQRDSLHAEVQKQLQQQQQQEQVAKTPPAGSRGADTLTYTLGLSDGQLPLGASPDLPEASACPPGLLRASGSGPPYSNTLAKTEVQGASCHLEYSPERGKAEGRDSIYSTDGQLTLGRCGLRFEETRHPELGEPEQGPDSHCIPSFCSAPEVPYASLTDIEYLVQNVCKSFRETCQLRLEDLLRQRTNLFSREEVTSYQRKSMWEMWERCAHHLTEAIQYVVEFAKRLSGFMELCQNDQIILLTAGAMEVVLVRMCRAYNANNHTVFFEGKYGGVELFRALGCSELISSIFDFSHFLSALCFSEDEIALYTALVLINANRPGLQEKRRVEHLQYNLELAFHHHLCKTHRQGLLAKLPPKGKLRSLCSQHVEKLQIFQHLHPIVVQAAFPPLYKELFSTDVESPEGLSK
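Schneider cells (Drosophila), stable Gal4 DBD–ROR gamma + UAS-luc; 1 hr cmpd preincubation; Cu2+ induction 700 uM final; 20 hr ambient; luminescence.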
MCF10A rerep: inducers of DNA re-replication in MCF 10A breast cells; Potency, µM (titrated, usually from 46.1 µM), inactives show top-dose activity, positive = re-replication, hits mostly activators; AID 624296; 350,000 tested, 2.9% active; MCF 10A DNA re-replication, Hoechst nuclear intensity, 48 h; also: % of control where 0% means no effect; nearly all actives have a fitted effect of over 50% in size
An asterisk follows results filed as active; [ ] = dose if it differs, or a comment. Only some compounds are listed: those with a hit (about 10% of all), similar ones and a draw of the others. Calls follow the shape of the dose curve; as a rule, active = well fitted curve in the direction sought with a large enough effect; inconclusive = small, poorly fitted or top-dose-only effect, or another doubt; inactive = no such curve, though single readings can be large; an effect the other way counts as inactive or inconclusive. Potency is read from the fitted curve at half-maximal effect.

`O=[N+]([O-])c1cc([N+](=O)[O-])c2nonc2c1Nc1ccccc1O` gave ELG1 DNA repair 7%, SW480 rereplic 5%, Gal4-VP16 FLuc -9%, RORg inh -18% and MCF10A rerep 10%.
Screening CCOC(=O)Cc1csc(NC(=S)NC(=O)c2ccc(F)cc2)n1 returned ELG1 DNA repair 18%, SW480 rereplic 2%, Gal4-VP16 FLuc inconclusive, RORg inh 11µM* and MCF10A rerep 3%.
Screening Cc1cc(N2CCCCC2)nc2ccc(NC(=O)c3ccc(Br)o3)cc12 returned ELG1 DNA repair inconclusive, SW480 rereplic inconclusive, Gal4-VP16 FLuc 8%, RORg inh 2% and MCF10A rerep 8.2µM*.
For COc1cccc(NC(=O)CN(C)C(=O)Cc2c(C)nc3ccccc3c2C)c1 the results were ELG1 DNA repair inconclusive, SW480 rereplic -11% and MCF10A rerep -5%.
Cc1ccccc1-c1cc(-c2ccccc2O)on1 was read as ELG1 DNA repair inconclusive, SW480 rereplic -6%, Gal4-VP16 FLuc -27%, RORg inh 13µM* and MCF10A rerep -4%.
CC(C)NC(=O)N(C)C[C@H]1Oc2ccc(NC(=O)CCN3CCOCC3)cc2C(=O)N([C@H](C)CO)C[C@@H]1C was read as ELG1 DNA repair -1%, SW480 rereplic -1% and MCF10A rerep inconclusive.
Screening Cc1cc(N2CCN(C)CC2)nc2ccc(NC(=S)N3CCN(c4ccccn4)CC3)cc12 returned ELG1 DNA repair inconclusive, SW480 rereplic inconclusive, Gal4-VP16 FLuc -12%, RORg inh 7% and MCF10A rerep 24%.
`CCSc1cc(C)nc2c(-c3ccccc3)cnn12` gave ELG1 DNA repair inconclusive, SW480 rereplic 27%, Gal4-VP16 FLuc -6%, RORg inh -15% and MCF10A rerep 16%.
`FC(F)(F)c1cccc(-c2nnc3ccc(C(F)(F)F)cn23)c1` gave ELG1 DNA repair -14%, SW480 rereplic -17%, Gal4-VP16 FLuc -4%, RORg inh 10µM* and MCF10A rerep 1%.
`CCn1c(CN2CCN(C(c3ccccc3)c3ccccc3)CC2)nc2c1c(=O)n(C)c(=O)n2C` gave ELG1 DNA repair inconclusive, SW480 rereplic -27%, Gal4-VP16 FLuc -5%, RORg inh 33% and MCF10A rerep 17%.
`C/C(=N\NC(=O)c1cc(-c2cccc([N+](=O)[O-])c2)n[nH]1)c1ccccc1O` gave ELG1 DNA repair -24%, SW480 rereplic inconclusive, Gal4-VP16 FLuc 18µM*, RORg inh 3.2µM* and MCF10A rerep -34%.
COc1ccc(N)cc1-n1c(C)ccc1C was read as ELG1 DNA repair inconclusive, SW480 rereplic 0.52µM*, Gal4-VP16 FLuc 0%, RORg inh -23% and MCF10A rerep 4%.
For Cc1cc(=O)[nH]c2c1c(C)nn2C1CCCCC1 the results were ELG1 DNA repair 0%, SW480 rereplic 8.2µM*, Gal4-VP16 FLuc 2%, RORg inh -14% and MCF10A rerep 6.5µM*.
Screening CC(c1ccccc1)N(CCC(c1ccccc1)C1CCOC(C)(C)C1)C(=O)c1ccco1 (stereo not given) returned ELG1 DNA repair 23µM*, SW480 rereplic -2%, Gal4-VP16 FLuc inconclusive, RORg inh 64% and MCF10A rerep 16µM*.
For NC(=O)C1CCN(C(=O)CNC(=O)c2ccc(F)cc2)CC1 the results were ELG1 DNA repair 5%, SW480 rereplic -1% and MCF10A rerep -4%.
For Cc1ccc(-n2c(=O)[nH]c3c(oc4ccccc43)c2=O)cc1 the results were ELG1 DNA repair 25%, SW480 rereplic -13%, Gal4-VP16 FLuc -3%, RORg inh 5% and MCF10A rerep 3%.
Screening COc1cc(/C=C2/C(=O)NN(c3ccc(C)c(Cl)c3)C2=O)cc([N+](=O)[O-])c1O returned ELG1 DNA repair -2%, SW480 rereplic -33%, Gal4-VP16 FLuc -1%, RORg inh 22% and MCF10A rerep 0%.
`CCSc1nc2ccccc2n1CC(N)=O` gave ELG1 DNA repair -5%, SW480 rereplic -6%, Gal4-VP16 FLuc -15%, RORg inh -34% and MCF10A rerep 0%.
`O[C@@H](c1ccccc1)C1CCN(CCc2ccccc2)CC1` gave Gal4-VP16 FLuc 0% and RORg inh 17%.
Screening CCOc1ccccc1C(=O)OC(C)C(=O)Nc1ccc(S(=O)(=O)N2CCCC2)cc1 (stereo not given) returned ELG1 DNA repair -25%, SW480 rereplic 0% and MCF10A rerep 1%.
O=C(NC1CCCCC1)C(c1cccnc1)N(C(=O)CCl)c1ccc(F)cc1 (stereo not given) was read as ELG1 DNA repair 21µM*, SW480 rereplic 2.1µM*, Gal4-VP16 FLuc inconclusive, RORg inh 11µM* and MCF10A rerep 18µM*.
Screening S=C(NCc1ccccc1)Nc1cccc2cnccc12 returned ELG1 DNA repair 2.1µM*, SW480 rereplic -9%, Gal4-VP16 FLuc inconclusive, RORg inh -7% and MCF10A rerep 18%.
COc1ccc(S(=O)(=O)N2CCC(C(=O)NCCOc3ccccc3F)CC2)cc1OC was read as ELG1 DNA repair 10%, SW480 rereplic -2% and MCF10A rerep -4%.
For Nc1nc(-c2ccc(NC(=O)c3ccco3)cc2)cs1 the results were ELG1 DNA repair inconclusive, SW480 rereplic inconclusive, Gal4-VP16 FLuc inconclusive, RORg inh 10µM* and MCF10A rerep 10%.
CN(c1ccccc1)S(=O)(=O)c1cccc(C(=O)Nc2ccc3c(c2)CCC3)c1 was read as ELG1 DNA repair 15µM*, SW480 rereplic inconclusive, Gal4-VP16 FLuc 0%, RORg inh inconclusive and MCF10A rerep -21%.
N#Cc1ccc(OCc2nnc(SCC(=O)c3ccccc3)n2-c2ccccc2)cc1 was read as ELG1 DNA repair 15µM*, SW480 rereplic -3%, Gal4-VP16 FLuc -7%, RORg inh inconclusive and MCF10A rerep inconclusive.
CSc1ccc(N/N=C(/C#N)S(=O)(=O)C(C)(C)C)cc1 was read as ELG1 DNA repair 18µM*, SW480 rereplic -2%, Gal4-VP16 FLuc -16%, RORg inh inconclusive and MCF10A rerep -1%.
COc1ccc(C(=O)NNC(=O)c2ccc(F)c(S(=O)(=O)N3CCOCC3)c2)cc1 was read as ELG1 DNA repair -13%, SW480 rereplic -1% and MCF10A rerep -3%.
